The list is not random: actives were taken first. Their share in the collection is about 6.8%.
KB-V1 MDR tox: kills drug-selected multidrug resistant KB-V1 cells | Potency, µM (doses to about 46.1 µM), usual class: cytotoxic | AID 1347076 | hit rate 3.4% among 400,000 | KB-V1 MDR cells viability, CellTiter-Glo, 72 h; note: % is set by controls: 0 for no effect and ±100 for the full control effect; nearly all actives have a fitted effect of over 60% in size
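Luminescent ATP read-out (CellTiter-Glo, 10 min) measures survival of drug-selected KB-V1 MDR cells after 72 h, 37 degrees C compound exposure. Medium: phenol-red-free DMEM, 10% FBS. Values from fitted concentration-response curves.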
TSG101-PTAP inh: blocks PTAP/TSG101 interaction to inhibit HIV-1 budding. 340,000 tested, under 10 active. Potency, µM (series often up to 115 µM), without a hit: at the highest dose activity change, negative = inhibition, hits mostly inhibitors. AID 493005. Fluorescence polarization, FITC-PTAP peptide / Tsg101 binding; active = well fitted inhibition curve with a large enough effect in the main read-out, with a control signal flat, not every such curve was filed as active; inconclusive = small, poorly fitted or top-dose-only effect, or effect the other way, or a change in a side signal; inactive = no such curve, though single readings can be large or run the other way; note: % of control where 0% means no effect
Target sequence (Q99816 whole entry, looked up): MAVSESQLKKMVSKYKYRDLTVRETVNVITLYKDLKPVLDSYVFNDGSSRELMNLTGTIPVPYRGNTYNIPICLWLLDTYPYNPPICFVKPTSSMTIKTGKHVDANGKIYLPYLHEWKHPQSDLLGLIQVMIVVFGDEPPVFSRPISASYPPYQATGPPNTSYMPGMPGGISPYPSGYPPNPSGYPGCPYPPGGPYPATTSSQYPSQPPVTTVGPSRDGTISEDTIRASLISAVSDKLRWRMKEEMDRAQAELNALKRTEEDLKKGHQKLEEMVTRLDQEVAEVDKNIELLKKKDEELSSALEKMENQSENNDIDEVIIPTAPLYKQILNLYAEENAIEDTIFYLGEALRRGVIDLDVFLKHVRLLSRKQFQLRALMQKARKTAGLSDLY
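Fluorescence polarization binding of Tsg101 binding domain (10 uM final) to FITC-labeled PTAP peptide (50 nM final) in HEPES pH 7.5 buffer with NaCl, Tween 20, EDTA, TCEP. Compounds added before peptide; binding 20 min at RT.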
SW480 rereplic: induces DNA re-replication in SW480 colon adenocarcinoma cells; SW480 DNA re-replication, Hoechst DNA content imaging, 48 h; Potency, µM (highest dose often 46.1 µM), for inactives: at the top dose re-replication activation, usual class: activators; hit rate 1.8% among 340,000; note: % of control where 0% means no effect; nearly all actives have a fitted effect of over 55% in size
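Image-based read-out: total Hoechst fluorescence of nuclei (405 nm excitation, 500-530 nm emission), with hits raising the fraction of high-intensity nuclei. SW480 colon cells incubated 48 hr with compounds at 37 C.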
KB-3-1 cytotox: kills parental KB-3-1 adenocarcinoma cells; KB-3-1 viability, CellTiter-Glo ATP luminescence, 72 h; Potency, µM (series often up to 46.1 µM), actives largely listed as cytotoxic; hit rate 1.4% among 400,000; AID 1347075; note: % is set by controls: 0 for no effect and ±100 for the full control effect; nearly all actives have a fitted effect of over 60% in size
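Parental KB-3-1 viability, qHTS format: 72 h compound exposure, 37 °C; CellTiter-Glo; media-only wells and DMSO plates as controls; concentration-effect fits on corrected data.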
PINK1 modulator: modulators of PINK1 expression. AID 624263. PINK1 immunofluorescence, high-content cytometry, 24 h. hit rate 0.2% among 410,000. Potency, µM (series often up to 76.6 µM), without a hit: top-dose activation (PINK1 increase), usual class: activators; active = well fitted activation curve with a large enough effect; inconclusive = small, poorly fitted or top-dose-only effect; cell line not stated here; note: % of control where 0% means no effect; nearly all actives have a fitted effect of over 65% in size
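Fluorescence from anti-PINK1 antibody, together with nuclear and cell stains, was scanned on a laser-scanning cytometer. Before staining, stable-line cells were incubated 24 hours with compounds at 5 concentrations; primary antibody 12 h at 10 degrees C.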
MCF10A rerep: induces DNA re-replication in MCF 10a normal breast cells | MCF 10A DNA re-replication, Hoechst nuclear intensity, 48 h | hit rate 2.9% among 350,000 | AID 624296 | Potency, µM (titrated, usually from 46.1 µM), inactives show at the top dose activity, positive = re-replication, usual class: activators; note: % of control where 0% means no effect; nearly all actives have a fitted effect of over 50% in size
Active calls of the source: *; i = inactive; u = inconclusive; x = no result shown; ! = repeats disagree; [ ] = remark or other dose. Unless noted, calls come from the whole dose curve; as a rule, active = well fitted curve in the direction sought with a large enough effect; inconclusive = small, poorly fitted or top-dose-only effect, or another doubt; inactive = no such curve, though single readings can be large; an effect the other way counts as inactive or inconclusive. Potency is the fitted concentration of half-maximal effect.

SMILES | KB-V1 MDR tox | TSG101-PTAP inh | SW480 rereplic | KB-3-1 cytotox | PINK1 modulator | MCF10A rerep
OCCN(Cc1cccnc1)Cc1ccccn1 | 10.3µM* | 1.3% | 17.1% | i | -5.2% | 13.9%
CCOCCCNC(=O)CN1C(=O)/C(=C\c2ccc(C)cc2)Sc2ccccc21 | 4.61µM* | 0.2% | 8.0% | i | 8.4% | u
Cc1cc(C)c2nc(N3CCCC(C(=O)NCc4cccc(Br)c4)C3)sc2c1 (centres undefined) | i | x | x | i | -0.1% | x
COc1ccc(-n2c3c(c(=O)[nH]c2=O)C(C(F)(F)F)(C(F)(F)F)N=C(CC(C)C)N3)cc1 | u | -3.7% | -3.5% | i | 5.4%[38.3 µM] | -1.1%
COc1ccc(C2Nc3ccccc3C(=O)N2c2ccccc2)cc1CSc1ccccn1 (centres undefined) | 4.11µM* | 1.4% | 15.0% | i | 12.0% | -0.1%
COc1ccc(CCN2C(=S)NC3CC2(C)Oc2ccc([N+](=O)[O-])cc23)cc1OC (centres undefined) | 6.51µM* | -2.6% | 16.4µM* | i | 3.4%[38.3 µM] | 25.4%
Cc1nn(-c2ccccc2)c2c1N(CCCC(=O)NC(C)c1ccccc1)C(=O)CS2 (centres undefined) | i | x | x | i | 2.1% | x
O=C(NN1C(=O)C2C3c4ccccc4C(c4ccccc43)C2C1=O)c1ccc(Cl)cc1 (centres undefined) | 16.4µM* | -2.4% | -7.9% | i | 9.8% | 7.4%
O=C(/C=C/c1cccs1)Nc1nncs1 | i | 0.0% | -16.1% | i | 0.8% | -1.9%
COC(=O)c1scc(-c2ccc(C)cc2)c1S(=O)(=O)N1CCN(c2cccc(OC)c2)CC1 | i | x | x | i | 1.1% | x
COc1ccc(N2CCC(CNC(=S)Nc3cc(C)ccc3C)C2)cc1 (centres undefined) | 18.4µM* | -3.8% | -31.4% | i | 2.4% | 2.1%
CC[C@H]1C(c2ccc(F)cc2)=NN(c2ccccc2)[C@@H]1CO | i | -2.5% | u | i | 6.7% | 6.51µM*
CC/C(=C\c1ccc(N(C)C)cc1)c1ccncc1 | 10.3µM* | 1.6% | u | 20.6µM* | 4.0% | u
Cc1cccc(CN2C[C@H](Sc3ccccn3)C[C@H]2C(=O)Nc2ccc3sc(C)nc3c2)c1 | x | x | x | x | -0.5% | x
COc1ccc(OC)c(CNC(=O)CCCn2nc(C)c3c(C)n(-c4ccc(C)cc4)nc3c2=O)c1 | x | x | x | x | -0.7% | x
COCCn1c(SCCCC(=O)c2ccc(Br)cc2)nnc1-c1ccncc1 | 2.59µM* | -2.4% | 0.7% | 10.3µM* | 0.2% | 17.9%
O=C(Cn1c(SCCOc2ccccc2Cl)nc2ccccc21)N1CCCCC1 | u | x | x | i | 0.4% | x
COc1ccc(-c2ccoc2)cc1[C@H]1[C@H]2C=CC[C@@H](C)[C@@H]2C(=O)N1Cc1ccccc1 | i | -7.3% | 6.5% | u | u | 18.4µM*
COc1cc(Br)cc(/C=C/c2ccc3cccc(O)c3n2)c1OC | i | -2.3% | -7.9% | i | 18.9% | 4.6%
O=C(Nc1ccc(Oc2cccnc2)cc1)C1CCN(Cc2cc(Cl)ccc2O)CC1 | u | -5.5% | -4.5% | 16.4µM* | 2.6% | u
CCCOc1cccc(OCCSc2nc(C)cc(=O)[nH]2)c1 | u | -8.4% | 0.9% | i | -2.2%[38.3 µM] | 21.4%
CS(=O)(=O)Nc1ccc(C(=O)Nc2ccc3ccccc3c2)cc1 | u | -2.2% | -41.2% | i | 4.7% | 14.4%
Nc1ccc(Cc2ccc(C=O)cc2)cc1 | i | x | x | i | x | x
Cc1ccc(C(=O)N2CCCCC2)cc1NC1=C(Cl)C(=O)N(Cc2ccccc2)C1=O | i | 0.2% | u | u | -1.0% | 8.2µM*
COc1ccc(-c2cc3ccc(O)c(CN4CCCCC4C)c3oc2=O)cc1OC (centres undefined) | u | x | x | i | 0.8% | x
SMILES | KB-V1 MDR tox | TSG101-PTAP inh | SW480 rereplic | KB-3-1 cytotox | PINK1 modulator | MCF10A rerep
Cc1cccc(NC(=O)CCC2CCN(C(=O)C3CC=CCC3)CC2)c1 (centres undefined) | u | -7.5% | u | i | -1.5% | -1.5%
Cc1cc(/C=C(\C#N)C(=O)N2CCCCC2)cc(C)c1O | u | -2.9% | u | 16.4µM* | 6.2% | u
O=C(Nc1ccc2oc(-c3ccncc3)nc2c1)c1ccc([N+](=O)[O-])o1 | i | -3.0% | 2.59µM* | u | 9.3% | 4.11µM*
Cc1ccc(SCCC(=O)Nc2ccccc2C(=O)NC(C)C)cc1 | 2.91µM* | -3.0% | u | i | 22.8% | -15.6%
N#Cc1ccc(/C=C2/C=Cc3ccccc32)cc1 | i | x | x | i | x | x
Cc1ccc(C)c(Cn2c(C3CC(=O)N(c4ccccc4C)C3)nc3ccccc32)c1 (centres undefined) | i | x | x | i | 13.1% | x
Cc1cc2c(s1)c1cnn(CC(=O)N3CCOCC3)c(=O)c1n2C | i | x | x | u | 0.0% | x
CN1CCC(Oc2ccccc2Sc2ccc(C(F)(F)F)cc2)CC1 | i | -1.7% | u | i | 8.1% | 8.2µM*
CCOC(=O)c1c(-c2ccccc2)nc2cc(C)ccn12 | 14.6µM* | -5.0% | -3.0% | i | 2.2%[38.3 µM] | u
COc1ccc(/C=C2\SC(=O)N(CCNC(=O)Cc3coc4cc(OC)ccc34)C2=O)cc1 | 5.8µM* | -1.3% | 12.8% | u | 5.3% | 7.4%
COCC1CCCN(Cc2ccc3c(c2)CN(C(=O)c2cn4ccc(C)cc4n2)CCO3)C1 (centres undefined) | x | x | x | x | 0.8% | x
CS(=O)(=O)c1ccc(C(=O)OCC(=O)NCc2cccs2)cc1[N+](=O)[O-] | u | -0.9% | 9.2µM* | u | -2.0% | 4.11µM*
O=C(Nc1cc(C(F)(F)F)ccc1Cl)c1ccncc1 | i | -0.7% | 0.4% | i | -1.0% | 1.8%
N#C/C(N=Nc1ccccc1O)=N\Nc1ccccc1O | u | -3.5% | 1.7%[9.22 µM] | 16.4µM* | u | u
O=S(=O)(CC(CN1CCCCC1)N1CCCCC1)c1ccc2ccccc2c1 (centres undefined) | u | -1.4% | u | 6.51µM* | -1.2% | u
Cc1ccc(S(=O)(=O)N2CCC(=O)N(C(COCc3ccc(Cl)c(Cl)c3)Cc3ccccc3)CC2)cc1 (centres undefined) | i | -7.7% | -36.1% | i | -0.9% | 23.1µM*
Nc1nn(-c2ccccc2)c(N)c1N=Nc1ccccc1F | 4.61µM* | -5.4% | 10.3µM* | u | 6.1% | 8.2µM*
CCc1c(C)nc2ncnn2c1N1CCCC(C(=O)NCCc2ccccc2)C1 (centres undefined) | 13µM* | -10.7% | -3.1% | u | 1.4%[38.3 µM] | 1.7%
CC(C)Cn1c(=O)c2sccc2n2c(CCCC(=O)N3CCN(c4ccc(F)cc4)CC3)nnc12 | x | x | x | x | 1.8% | x

Screens: PubChem BioAssay, National Center for Advancing Translational Sciences (NCATS)
